Bioassay records deposited in PubChem by National Center for Advancing Translational Sciences (NCATS).
Tau fluor counter: Counterscreen qHTS for Inhibitors of Tau Fibril Formation, Fluorescence Polarization | Potency, µM (series often up to 57.7 µM), for the others: at the top dose activity change, negative = decrease | tau K18 P301L Alexa594 fluorescence, heparin fibrillization | 280,000 compounds, 0.93% hits | AID 1463, 2008; further: nearly all actives have a fitted effect of over 55% in size
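Human K18 P301L tau (15 uM unlabeled plus 0.24 uM Alexa 594-labeled, final) in 100 mM sodium acetate pH 7 was mixed with compound and 20 uM heparin and incubated 6 hr at 37 C.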
Tau fibril FP: qHTS for Inhibitors of Tau Fibril Formation, Fluorescence Polarization; Microtubule-associated protein tau (Homo sapiens), P10636; K18 P301L tau heparin fibrillization, Alexa594 FP, 6 h; Potency, µM (doses to about 57.7 µM), inactives show top-dose activity, negative = inhibition, most hits filed as inhibitors; 280,000 compounds, 0.39% hits; AID 1468, 2008; further: nearly all actives have a fitted effect of over 55% in size
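K18 P301L tau (15 uM unlabeled/0.24 uM Alexa 594-labeled, final) + compound + heparin 20 uM final; 100 mM NaOAc pH 7; 6 hr 37 C; ThT 30 uM final added, 1 hr RT; FP ex 555/em 632 nm.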
VDR inhibitor: Inhibitors of the vitamin D receptor (VDR): qHTS; Vitamin D3 receptor (Homo sapiens), P11473; VDR-SRC2-3 peptide fluorescence polarization, 2 h; Potency, µM, without a hit: max response, negative = inhibition, hits mostly inhibitors; 400,000 compounds, 0.93% hits; AID 504847, 2011
Target sequence (P11473 whole entry, looked up): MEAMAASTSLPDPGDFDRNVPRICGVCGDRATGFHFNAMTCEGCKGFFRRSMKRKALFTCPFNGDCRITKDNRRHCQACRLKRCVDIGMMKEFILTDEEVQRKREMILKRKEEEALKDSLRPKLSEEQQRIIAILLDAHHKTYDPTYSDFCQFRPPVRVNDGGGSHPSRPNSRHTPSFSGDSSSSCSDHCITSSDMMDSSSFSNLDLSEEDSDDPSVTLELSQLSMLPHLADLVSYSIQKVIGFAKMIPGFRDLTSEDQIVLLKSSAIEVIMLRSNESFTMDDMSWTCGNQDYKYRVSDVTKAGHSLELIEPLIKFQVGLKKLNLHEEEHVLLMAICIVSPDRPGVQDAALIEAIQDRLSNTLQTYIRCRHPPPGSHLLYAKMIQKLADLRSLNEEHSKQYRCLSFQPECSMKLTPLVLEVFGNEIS
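Fluorescence polarization assay measuring small-molecule disruption of VDR binding to the coregulator peptide SRC2-3. Compounds were pin-transferred (23 nl) into the reagent mix and incubated 2 h at room temperature before reading.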
Sfp inh: qHTS Assay for Inhibitors of Bacillus subtilis Sfp phosphopantetheinyl transferase (PPTase); 4'-phosphopantetheinyl transferase ffp (Bacillus subtilis), Q9F4F7; Biochemical Sfp PPTase activity, qHTS; Potency, µM, inactives show largest response in the series, negative = inhibition, usual class: inhibitors; 310,000 compounds, 3.5% hits; AID 1490, 2009;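 further: the enzyme is Sfp with the accession as filed and its product quenches rhodamine fluorescence; 0% = enzyme reaction without inhibitor and -100% = no enzyme wells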
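Fluorescence-quenching assay: 15 nM Sfp-PPTase preincubated 15 min at room temperature with compound, then 5 uM rhodamine-CoA and 12.5 uM BHQ-2-labelled YbbR peptide added. Fluorescence (ex 525/em 598 nm) read at start and after 30 min; difference gives rate.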
Tau fibril ThT: qHTS for Inhibitors of Tau Fibril Formation, Thioflavin T Binding | Microtubule-associated protein tau (Homo sapiens), P10636 | 270,000 compounds, 2.1% hits | recombinant tau K18 P301L (four-repeat tau fragment), heparin-induced fibrillization, ThT fluorescence | Potency, µM (top dose mostly 57.4 µM), for inactives: at the top dose activity, negative = inhibition, usual class: inhibitors | AID 1460, 2008; further: nearly all actives have a fitted effect of over 55% in size
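In this qHTS, human K18 P301L tau is incubated with compound and heparin for 6 hr at 37 C, and Thioflavin T fluorescence then reports fibril load.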
PLK1 PBD inh: qHTS for Inhibitors of PLK1-PDB (polo-like kinase 1 - polo-box domain): Primary Screen; Serine/threonine-protein kinase PLK1 (Homo sapiens), P53350; 360,000 compounds, 2.8% hits; AID 720504, 2013; Potency, µM, for inactives: max response, negative = inhibition, most hits filed as inhibitors; Plk1 PBD binding of FITC phosphopeptide, fluorescence polarization; further: series mostly up to about 57 µM; nearly all actives have a fitted effect of over 65% in size
An asterisk follows results filed as active; u = inconclusive; x = no result given; ! = not confirmed by another sample; [ ] = dose if it differs, or a comment. In the library only some 6% were active in any assay of this set; here they are far more common. The call rests on the fitted dose curve; in most records, active means well fitted curve in the direction sought with a large enough effect; inconclusive means small, poorly fitted or top-dose-only effect, or another doubt; inactive means no such curve, though single readings can be large; an effect the other way counts as inactive or inconclusive. Unless noted, on the % scale 0 is the no-effect control and ±100 the full control effect; potency means the concentration at half of the fitted maximal effect.

SMILES	Tau fluor counter	Tau fibril FP	VDR inhibitor	Sfp inh	Tau fibril ThT	PLK1 PBD inh
O=C(O)c1ccc(COc2ccc3ccccc3c2/C=C2/NC(=O)N(c3ccccc3)C2=O)cc1	0%	-4%	6%	-30%	u	-18%
Cc1ccc(C2=C/C(=C/c3cccnc3)C(=O)O2)c(C)c1	-11%	u	-19%	50µM*	u	-5%
CCOc1ccc(NC(=O)CNc2cccc(S(=O)(=O)N3CCCCCC3)c2)cc1OCC	x	x	-5%	x	x	-3%
COc1ccccc1C(=O)c1c(N)c(-c2nc(-c3ccccc3)cs2)c2ccccn12	u	11%	0%	x	u	x
Cc1c(-c2ccccc2)nc(N)c(C#N)c1-c1ccco1	-5%	6%	5%	14µM*	-5%	-6%
CC(C)N1CCc2c(sc(NC(=O)c3cc4cc([N+](=O)[O-])ccc4s3)c2C(N)=O)C1	u	-2%	73%	u	4µM*	-3%
CCOC(=O)c1cc(-c2ccc(OC)cc2)n(CCC(=O)NCc2ccccc2OC)c1C	-22%	19%	-7%	x	-18%	x
CN(CC(=O)Nc1ccccc1Cl)C(=O)c1ccc(N2C(=O)CCC2=O)cc1	x	x	-6%	x	x	-1%
Cc1ccc2nc(-c3ccc(NC(=S)NC4CC(C)(C)NC(C)(C)C4)cc3)sc2c1	7.9µM*[quencher]	11µM*	5%	45µM*	u	-8%
O=[N+]([O-])c1ccc(CN2CCN(c3nc4ccccc4s3)CC2)cc1	x	x	u	-2%	x	-9%
CCN(CC)C(=O)COc1ccc(/C(C)=N/Nc2ncc(Cl)cc2Cl)cc1	-5%	4%	-19%	79µM*	u	-1%
Oc1c(Cl)cccc1C=Nc1cc(C(F)(F)F)ccc1N1CCCC1	u	2%	-29%	u	u	12µM*
Cc1ccccc1NC(=O)COC(=O)CCc1ccccc1	-7%	-1%	-11%	9%	-8%	6µM*
C=CCN1C(=O)C(CC(=O)Nc2ccccc2F)S/C1=N\c1nccs1 (stereo not drawn)	26%	-14%	3%	14%	x	-2%
Cc1ccc(C)n1-c1cccc(N)c1	u	-11%	x	9%	16µM*	x
COc1ccc(C2Nc3ccc(NC(C)=O)cc3C(=O)N2Cc2cccc(Cl)c2)cc1COc1ccc(NC(C)=O)cc1 (stereo not drawn)	x	x	-15%	x	x	x
COc1cc(/C=N\Nc2nc(-c3ccc(C)cc3)c(NC(C)=O)s2)ccc1O	u	6%	u	-21%	u	u
COC(=O)CCCC1=CC2=CC(=O)C(C)(OC(=O)c3cccs3)C(=O)C2=CN1Cc1ccc2c(c1)OCO2 (stereo not drawn)	-8%[11.6 µM]	u	-5%	-17%	13µM*!	-20%
CC1CN(S(=O)(=O)c2ccc(C(=O)N(C)C3CCCCC3)cc2)CC(C)O1 (stereo not drawn)	x	x	-6%	x	x	-2%
Cc1ccc(S(=O)(=O)NCC(=O)N2CCC(C)CC2)cc1	-2%	4%	-25%	10%	-6%	30µM*
COC(=O)C[C@H]1CC[C@H](NC(=O)c2cccc(F)c2)[C@@H](CO)O1	x	x	x	x	x	2%
